According to ChEMBL document CHEMBL3988442, “University of Dundee, Small-Polar-MMV Screening Library” (2021):
About 13,000 (27%) of roughly 48,000 compounds showed an effect of 50% or more. Some of the results follow.

System: Wolbachia pipientis
Assay: Anti-Wolbachia Cell-Based Screen
Format: functional
Parameters: scale not given: in the data most compounds retested in dose-response had high values
Conditions: 5 µM

Compound	Percent Effect [%]
O=C(c1ccsc1)N1CCc2onc(CN3CCOCC3)c2C1	-3.104
O=C(NCCn1ccc(-c2ccccn2)n1)C1CC1	-0.9217
COc1c(C)cnc(CN(C)C(=O)c2ccc(C3CCCO3)s2)c1C (stereo unspecified)	-4.342
CC1=C(CCN2CC[C@@H](N3CCC(O)CC3)[C@H](O)C2)C(C)(C)CCC1	-3.551
CS(=O)(=O)NCCCN1CCCC1Cc1ccccc1 (stereo unspecified)	-4.416
Cc1nc(CNC(=O)NC2CC(C)(C)OC2(C)C)sc1C (stereo unspecified)	-0.2444
CC[C@@H]1N(Cc2cc(OC)cc(OC)c2)CCC[C@]12CCC(=O)N2C	92.68
Cc1ccc(S(=O)(=O)NC(=O)c2cccc(OCC(N)=O)c2)s1	-0.7122
CCNC(=O)O[C@H]1COCCN(c2nc3ccccc3s2)C1	2.544
NC(=O)CN1CCC(NC(=O)N2CCCC2c2ccsc2)CC1 (stereo unspecified)	-19.01
COc1ccc(Br)cc1CCC(=O)N1CCCC(O)C1 (stereo unspecified)	-4.291
CCn1c(C)nnc1CN(C)C1CCN(Cc2nnc(C3CC3)o2)C1 (stereo unspecified)	99.37
Cl.O[C@@H]1CN(Cc2ccc(F)c(F)c2)CC[C@H]1NCc1ccccn1	84.03
Cc1ncsc1C(=O)N1CCN(Cc2ccccc2)CC1C (stereo unspecified)	4.154
CN(C)CCNC(=O)c1cc2n(n1)CCN(C(=O)c1ccc[nH]1)C2	-27.47
O=C(CN1CCC(C(=O)c2cc(F)ccc2F)CC1)NC1CC1	-20.5
Cc1nn(C)c(Cl)c1C1CCCN1C(=O)c1cc(Cl)c[nH]1 (stereo unspecified)	15.12
COc1ccc(O[C@H]2COCCN(Cc3c[nH]c4ccccc34)C2)cc1	17.89
Cl.O=C(Nc1cccc(F)c1)C1=NOC2(CCNCC2)C1	1.069
CN(C)C(=O)NCc1cc(=O)n2c(n1)CN(Cc1ccoc1)CCC2.O=C(O)C(F)(F)F	87.23
Cc1ccc(-c2cc(N)c(=O)n(CC(=O)NC3CCCCC3)n2)s1	-5.352
c1cnc(Nc2cncc(C3CCCN(c4cnccn4)C3)n2)nc1 (stereo unspecified)	136.5

Compound	Percent Effect [%]
O=C(NC1CCS(=O)(=O)C1)c1sccc1OC(F)F (stereo unspecified)	15.29
COCCN1CCC1c1cc(N)nc(C)n1 (stereo unspecified)	66.06
Cc1ccc(C(=O)NCC(O)c2ccc(F)c(F)c2)c(=O)[nH]1 (stereo unspecified)	-52.3
CC(C)(C)c1nc(CN2CCCC(Cn3cncn3)C2)no1 (stereo unspecified)	114.7
O=C(O)C(F)(F)F.O=C(c1cccc(Cl)c1)N1CC[C@H]2[C@H]1CCN2CC1CC1	-19.81
O=C(CCc1cccc(F)c1F)N1CCCC(n2cncn2)C1 (stereo unspecified)	102.1
CC(=O)N1CCO[C@@H]2CN(Cc3cccc(Cl)c3)C[C@@H]2C1.O=C(O)C(F)(F)F	105.7
CC(C)CC(NC(=O)c1ccco1)c1nnc2ccccn12 (stereo unspecified)	109.4
CN1CCO[C@@H]2CN(S(=O)(=O)c3ccccc3)C[C@@H]2C1.O=C(O)C(F)(F)F	98.27
CCOCC1c2c(cnn2CC2CC2)CCN1Cc1nccs1.O=C(O)C(F)(F)F.O=C(O)C(F)(F)F (stereo unspecified)	115.2
c1ccc(CCCn2cc(-c3nc(CN4CCOCC4)no3)nn2)cc1	-30.42
COCC1c2nnn(CC3CC3)c2CCN1C(=O)c1ccncn1 (stereo unspecified)	-7.229
CCOc1ccc(CC(=O)N2CCN(c3nccn3CC)CC2)cc1.Cl	105.4
CC1CCN(S(=O)(=O)N2CCc3sccc3C2)CC1	3.018
COCCC(=O)NCc1ccc(-c2ccccc2C(=O)O)cn1	105.5
COc1nc2c(cc1C(=O)N1CCCOC(CN3CCCC3)C1)CCC2 (stereo unspecified)	-1.335
O=C1NCCN(Cc2ccccc2)C1CC(=O)N1CCc2n[nH]cc2C1 (stereo unspecified)	-21.59
CN(C)c1ncc(CNS(=O)(=O)c2cc(F)ccc2Cl)n1C	-4.152
CCN1CCC(CC(=O)N2CCc3sc(C(=O)N(C)C)cc3C2)CC1	-40.78
Cc1cnn(CC2CCCCN2CC(=O)Nc2c(C)n[nH]c2C)c1 (stereo unspecified)	8.734
CCCc1nnc(C(=O)N(C)Cc2ccc(OC)cc2)o1	16.32
O[C@@H]1C[C@@H](c2nc(-c3cccnc3)no2)N(C2CCOCC2)C1	9.041

Compound	Percent Effect [%]
CC(C)CCC1=NC2(CCN(C(=O)N3CCN(C)CC3)CC2)C(=O)N1	15.84
COc1ccc(C(=O)O)cc1-c1cccc2c1CCNC2	99.52
Cc1cc(C)n(-c2ccc(C(C)NS(N)(=O)=O)cc2)n1 (stereo unspecified)	-26.74
COc1c(NS(=O)(=O)c2cc(C)ccc2C)c(C)nn1C	9.711
O=C(c1ccc2c(c1)OCO2)N1CCC(Nc2cccnn2)CC1	90.41
Cc1cc(N[C@@H](CO)c2ccccc2)n2nc(C)c(C)c2n1	-10.16
CN(C1CCN(c2ccccn2)CC1)S(=O)(=O)c1cccc(F)c1	13.53
CC(=O)N1CCN(CCNS(=O)(=O)c2cc(F)ccc2C)CC1	96.01
c1nc(NCC2(N3CCOCC3)CCSC2)c2sccc2n1 (stereo unspecified)	-18.02
O=C(O)C1(n2cccn2)CCN(c2nc(-c3ccccc3)no2)CC1	-0.7442
Cc1cc(NS(=O)(=O)c2cnc3onc(C)c3c2)no1	-3.715
C=C(C)COc1cccc(CNC(CC)c2ccnn2C)c1 (stereo unspecified)	-16.98
COc1ccc2[nH]c(=O)c(CN(C)CCN3CCCC3)cc2c1	-6.943
Cn1cc(CN2CCOC(CCNC(=O)c3ccsc3)C2)cn1 (stereo unspecified)	-1.141
Cc1cc(C2CCCN(CCCS(C)(=O)=O)C2)n[nH]1 (stereo unspecified)	81.87
Cc1cnn(CC2CCN(CC(O)c3ccc(F)cc3)CC2)c1 (stereo unspecified)	-5.813
CS(=O)(=O)N[C@@H]1CN(C(=O)c2cc3ccccc3s2)C[C@H]1O	153.3
CCN1CCN(C[C@@H]2CN(c3ncccc3F)C[C@@H]2CO)CC1	10.53
CCOC(=O)N1CCN(C(=O)c2sc(-c3ccccc3)nc2C)CC1	-9.068
CC[C@@H](CO)NC(=O)c1cccc(CCC(C)(C)O)c1	0.6007
N#CC1COCCN1C(=O)c1cccc2cc[nH]c12 (stereo unspecified)	105.1
O=C(c1ccc(F)cc1Cl)N1CCn2c(nnc2C(F)(F)F)C1	-1.794

Compound	Percent Effect [%]
Cc1ccnc(N2CCCC(c3noc(C(C)C)n3)C2)n1 (stereo unspecified)	19.69
O=C(O)C(F)(F)F.O=C(O)C(F)(F)F.O=C(c1ccc[nH]1)N1CCc2c(COCc3ccncc3)cncc2C1	-6.376
CCc1ccc(CN(CC)Cc2ccc(S(=O)(=O)NC)cc2)cc1	-10.93
CCCc1nccn1-c1ccc(C(O)CN2CCOCC2)cc1 (stereo unspecified)	-2.856
CC(=O)N(CCc1nc(-c2cc(C(N)=O)co2)cs1)C(C)C	-2.269
Cc1noc(C)c1CNc1cccc(C(=O)N(C)c2ccccc2)c1	8.742
CCSCc1nc(O)c2nnn(C3CCN(Cc4ccco4)CC3)c2n1	93.96
Cn1c2c(c(=O)n1C)CN(S(=O)(=O)c1cccs1)CCC2	-5.821
N#Cc1ccc(N2CCCC2Cn2cccn2)nc1 (stereo unspecified)	15.37
O=C(CN1CCOC1=O)N1CCC2(CCc3ccccc32)CC1	-4.229
CCOc1ccccc1NC(=O)NCC(C)(O)CCSC (stereo unspecified)	-5.529
COc1cc(Cl)ccc1CNC(=O)N1CCC(n2cncn2)CC1	88.5
Cn1cc(N2CCCC(Oc3ccc(F)cc3Cl)C2=O)cn1 (stereo unspecified)	5.607
O=S(=O)(NCCn1ccc(-c2ccccn2)n1)C1CCCCC1	96.49
Cc1nn(CC(=O)NCC2(C(N)=O)CCOCC2)c(C)c1Cl	113.9
Cn1c(Nc2cn[nH]c2)c(C#N)c(=O)n(C)c1=O	-4.688
Cc1ccc(CNC(=O)NC2CCCN(c3ncccn3)C2)n1C (stereo unspecified)	7.079
Cc1noc(C)c1NC(=O)NC1CCN(C(=O)OC(C)(C)C)CC1	-1.211
CC(C)n1cc(CN2CCCN(C(=O)c3cccnc3O)CC2)cn1	-1.686
N#Cc1ccc(F)c(CN2CCc3sccc3C2)c1	10.21
Cc1ccc(CNC(=O)c2nc3c(o2)CN(c2ncccn2)C3)o1	-19.04
COc1ccc(CN2CCN(c3ncc(Cl)cn3)CC2)cc1	-2.887

Compound	Percent Effect [%]
O=c1[nH]cnc2c1CCN(S(=O)(=O)c1ccc(OC(F)(F)F)cc1)C2	93.77
CNC(=O)c1cccc(CNC2CCCSc3ccccc32)c1 (stereo unspecified)	-0.5699
COC(=O)N1CCC(Nc2cccc(F)c2C(C)=O)CC1	7.066
CS(=O)(=O)Cc1ccc(NC(=O)c2cccnc2)cc1F	11.8
COCC1CN(Cc2ccc(C)o2)Cc2nnn(CC3CC3)c21.O=C(O)C(F)(F)F (stereo unspecified)	-2.139
CC(C)n1cnnc1CNC(=O)CCCOc1ccccc1F	-11.73
Cn1cc(C(=O)N2CCN(c3ccccc3)CC2)ccc1=O	-6.133
Cc1nc2n(n1)CCN(S(=O)(=O)c1ccc(Cl)cc1)C2	-10.09
CC(C(=O)Nc1ccc(N2CCCC2)nc1)n1cccn1 (stereo unspecified)	93.36
CCN(C)CC(=O)N1CCN(Cc2ccccc2)[C@@H]2CS(=O)(=O)C[C@@H]21	-19.14
Cc1cnc(C(=O)N2C[C@@H]3CN(CC4CCCC4)CCO[C@@H]3C2)cn1.O=C(O)C(F)(F)F	-8.351
CC(C)(C)c1n[nH]c(C2CN(C(=O)Cn3ccccc3=O)CCO2)n1 (stereo unspecified)	103.2
O=C(c1ccc[nH]1)N1CCN(C(c2ccccc2)C(F)(F)F)CC1 (stereo unspecified)	-1.01
Cc1cc2[nH]c(CN3CCOC(C(F)(F)F)C3)cc(=O)n2n1 (stereo unspecified)	-6.733
Cn1ccnc1CC1CCCN(C(=O)Nc2cccn(C)c2=O)C1 (stereo unspecified)	-3.094
CCN1CCC2(CC1)CC(NC(=O)N(C)C)c1cc(C)ccc12.O=C(O)C(F)(F)F (stereo unspecified)	-13.82
Cc1ccc(C(=O)N2CCN(C(=O)NC(C)Cn3ccnc3)CC2)o1 (stereo unspecified)	0.8524
O=S(=O)(Cc1nc(C2CC2)no1)c1cc(F)ccc1F	-10.78
